Source: PubChem BioAssay (National Center for Advancing Translational Sciences (NCATS))
Shiga toxin inh = A qHTS for Small Molecule Inhibitors of Shiga Toxin | Vero cells, Shiga toxin protein synthesis inhibition reporter | inhibition, % at 38.7 µM | actives 9.2% (n = 290,000) | AID 2315, 2010; in the data active means inhibition mostly above about 28%, no sharp cut-off; inactive means mostly below about 43%
Cycloheximide cs = Cycloheximide Counterscreen for Small Molecule Inhibitors of Shiga Toxin; max response, %; actives 12% (n = 300,000); AID 2314, 2010; cell reporter, cycloheximide protein synthesis inhibition counterscreen; in the data active means max response mostly above about 13%, no sharp cut-off; inactive means mostly below about 14%; further: read at 38.3 µM for the half of the compounds with a filed dose
Pf growth 96h = Primary qHTS for delayed death inhibitors of the malarial parasite plastid, 96 hour incubation | P. falciparum luciferase reporter growth, 96 h | Potency, µM (doses to about 28.7 µM), most hits filed as inhibitors | actives 6.9% (n = 320,000) | AID 504834, 2011
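P. falciparum expressing integrated firefly luciferase grown in erythrocytes (2% hematocrit, 0.05% parasitemia final) with compounds for 96 hours at 37 C, 5% CO2. Growth inhibition read as loss of luminescence after adding luciferase detection reagent.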
Lassa entry inh = qHTS for Inhibitors of binding or entry into cells for Lassa Virus | Potency, µM (titrated, usually from 37.9 µM), most hits filed as inhibitors | Lassa virus pseudotype entry inhibition, cell reporter | actives 1.2% (n = 300,000) | AID 540256, 2011; calls by dose curve; tested in HEK293 cells; further: nearly all actives have a fitted effect of over 50% in size
Pf growth 48h = Primary qHTS for delayed death inhibitors of the malarial parasite plastid, 48 hour incubation; P. falciparum luciferase growth in erythrocytes, 48 h; Potency, µM (series often up to 28.7 µM), actives largely listed as inhibitors; actives 5.9% (n = 310,000); AID 504832, 2011
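Cell-based growth assay: transgenic P. falciparum expressing firefly luciferase, cultured in red cells within RPMI 1640 containing 0.5% w/v Albumax, 24 mM bicarbonate and gentamycin. A drop in luciferase activity indicates inhibition.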
Marburg entry inh = qHTS for inhibitors of binding or entry into cells for Marburg Virus; Marburg virus pseudotyped entry inhibition, cell reporter; Potency, µM (top dose mostly 37.8 µM), hits mostly inhibitors; actives 1.8% (n = 300,000); calls by dose curve; tested in HEK293 cells
Large screens that a line does not name were inactive; ! = a repeat was not active. A selection: hits, their analogues and other compounds. The true share with any hit is near 19%. Unless noted, the call rests on the fitted dose curve; in most records, active means well fitted inhibition curve with a large enough effect; inconclusive means small, poorly fitted or top-dose-only effect, or another doubt; inactive means no such curve, though single readings can be large or run the other way.

CCOC(=O)Nc1ccc(NS(=O)(=O)c2ccc(C)cc2)cc1	Lassa entry inh 12µM
Cc1cc(C)n(CC(=O)NC2CCCc3c2cnn3-c2ccc(C)c(C)c2)n1 (configuration not stated)	Shiga toxin inh 54, Cycloheximide cs 38, Pf growth 96h inconclusive, Lassa entry inh inconclusive
O=C(/C=C/c1ccco1)Nc1ccc2c(c1)OCCO2	Shiga toxin inh 69, Cycloheximide cs 30, Lassa entry inh inconclusive, Marburg entry inh inconclusive
COc1ccc(C(=O)Nc2ccccc2N2CCN(C(=O)C(C)C)CC2)cc1Cl	Lassa entry inh inconclusive, Pf growth 48h 12µM
CCOC(=O)Nc1ccc(S(=O)(=O)Nc2nc(C)cc(C)n2)cc1	Marburg entry inh inconclusive (no result: Pf growth 96h)
O=C(CN1CCN(c2ccc(F)cc2)CC1)NCc1cccs1	Lassa entry inh inconclusive
O=C(Nc1nnc(S(=O)(=O)N2CCOCC2)s1)c1ccccc1F	Cycloheximide cs 16.8 (no result: Marburg entry inh)
OC1(c2ccccc2Cl)NN=C2CCCCCN21 (configuration not stated)	none
O=c1c(C=NCc2ccccc2)c(NCc2ccccc2)nc2ccccn12	Shiga toxin inh 80, Lassa entry inh inconclusive
CCc1ccc(-c2nc(CSCC(=O)NC3CC3)c(C)o2)cc1	Lassa entry inh inconclusive, Pf growth 48h inconclusive, Marburg entry inh 5µM
CCOc1ccccc1NS(=O)(=O)N(C)C	Pf growth 96h 13µM (no result: Pf growth 48h)
O=C(Cc1cccs1)N(Cc1ccco1)C1(C(=O)NC2CCCC2)CCCCC1	Pf growth 48h inconclusive, Marburg entry inh inconclusive (no result: Pf growth 96h)
Cc1ccc([N+](=O)[O-])cc1	none (no result: Shiga toxin inh, Cycloheximide cs, Lassa entry inh, Marburg entry inh)
Cc1ccc(CNC(=O)/C=C/C(=O)O)cc1	none (no result: Lassa entry inh, Marburg entry inh)
COC(=O)Cc1ccc2sc(-c3ccccc3)nc2c1	Shiga toxin inh 73, Cycloheximide cs 62, Lassa entry inh inconclusive, Marburg entry inh 8.2µM
CC(C(=O)c1ccc(-c2ccccc2)cc1)[n+]1ccccc1 (configuration not stated)	Pf growth 96h 2.3µM, Lassa entry inh inconclusive, Pf growth 48h 8.3µM, Marburg entry inh 10µM
CCOCCCNC(=O)C(NC(=O)c1cnccn1)c1ccc(OC)cc1 (configuration not stated)	none (no result: Pf growth 96h)
COc1ccc(-n2c(=O)c(CCC(=O)N3CCC(C)CC3)nc3ccccc32)cc1	Pf growth 96h inconclusive, Pf growth 48h 9.3µM (no result: Shiga toxin inh, Cycloheximide cs, Lassa entry inh, Marburg entry inh)
CN(c1cccc(NC(=O)c2ccc(N(C)S(=O)(=O)c3ccccc3)cc2)c1)S(C)(=O)=O	Lassa entry inh inconclusive, Pf growth 48h inconclusive, Marburg entry inh 16µM
Cc1ccccc1NS(=O)(=O)c1cc(C(=O)NCCSC2CCCCC2)ccc1C	Pf growth 96h inconclusive, Lassa entry inh 8.2µM, Marburg entry inh inconclusive
COc1ccccc1/C=C/C(=O)Nc1ccc2c(c1)CCC2	Shiga toxin inh 34, Cycloheximide cs 35, Marburg entry inh inconclusive
COc1ccc2nc(NC(=O)C3CCN(S(=O)(=O)c4cccnc4)CC3)sc2c1	none (no result: Lassa entry inh, Pf growth 48h)
COCCn1c(=O)[nH]c2cc(C(=O)Nc3cccc(F)c3)ccc2c1=O	Pf growth 96h inconclusive (no result: Lassa entry inh, Marburg entry inh)
COc1ccc(CCNC(=O)C2CC(c3c(Cl)cccc3Cl)=NO2)cc1 (configuration not stated)	none (no result: Lassa entry inh, Marburg entry inh)
CC(C)NC[C@H](O)COc1ccc(CC(N)=O)cc1	Marburg entry inh 0.11µM! (no result: Shiga toxin inh, Cycloheximide cs)
O=C(NCC1CCCO1)c1sc(=S)n2c1[nH]c(=O)c1ccc(C(=O)N3CCCCC3)cc12 (configuration not stated)	Pf growth 96h inconclusive, Lassa entry inh inconclusive, Pf growth 48h 10µM, Marburg entry inh inconclusive
C=CCc1cccc(CNc2nc3ccccc3n2C)c1O	Pf growth 96h inconclusive, Pf growth 48h inconclusive (no result: Lassa entry inh, Marburg entry inh)
CCC(C)(C(=O)NC1CCCCC1)N(CC1CCCO1)C(=O)CNC(=O)c1ccccc1 (configuration not stated)	Lassa entry inh inconclusive (no result: Pf growth 96h, Pf growth 48h)
Cc1ccc(CNc2ccc3c(c2)OCO3)c(C)c1	Shiga toxin inh 91, Cycloheximide cs 44, Pf growth 48h inconclusive (no result: Pf growth 96h, Lassa entry inh)
O=C(NCc1cccc(F)c1)c1ccc2nc(N3CCOCC3)sc2c1	none (no result: Lassa entry inh, Marburg entry inh)
COc1ccccc1NC(=O)NCC(=O)Nc1ccc(F)c(F)c1	none
N=C1/C(=C\c2ccc(OC(=O)c3ccc(F)cc3)cc2)C(=O)N=C2SC(N3CCCC3)=NN12	Pf growth 96h inconclusive (no result: Lassa entry inh, Marburg entry inh)
COc1ccc(CCNC(=O)C2CC(c3ccc([N+](=O)[O-])cc3)=NO2)cc1 (configuration not stated)	Shiga toxin inh 43, Cycloheximide cs 33 (no result: Lassa entry inh, Marburg entry inh)
CCOC(=O)c1c[nH]c(=S)n1C	none (no result: Lassa entry inh, Marburg entry inh)
Nc1nonc1-n1nnc(C(=O)N/N=C/c2cccc(F)c2)c1-c1ccc2c(c1)OCO2	Pf growth 96h 0.066µM, Pf growth 48h 0.12µM
COC(=O)c1ccc(CNC(=O)c2ccc(S(=O)(=O)N3CCCC(C)C3)cc2)cc1 (configuration not stated)	Pf growth 96h inconclusive, Pf growth 48h 13.1µM (no result: Shiga toxin inh, Cycloheximide cs)
Nc1nonc1-n1nnc(C(=O)N/N=C/c2cc(Br)cs2)c1-c1ccccc1	Pf growth 48h inconclusive, Marburg entry inh 5.6µM
Cc1csc2ncc(C(=O)Nc3ccccc3Cl)c(=O)n12	none (no result: Lassa entry inh, Marburg entry inh)
O=C(Nc1ccccc1C(=O)N/N=C/c1ccc(F)cc1)c1ccccc1Br	Cycloheximide cs 17.3, Pf growth 96h inconclusive, Pf growth 48h inconclusive
CCc1nc(N)nc(N)c1-c1ccc(Cl)cc1	Pf growth 96h 4.3µM, Lassa entry inh 3.3µM, Pf growth 48h 0.083µM, Marburg entry inh inconclusive
CCc1sc(C(=O)N2CCc3ccccc32)cc1C	Shiga toxin inh 102, Cycloheximide cs 66, Lassa entry inh inconclusive, Marburg entry inh inconclusive
COc1ccc(C(=O)CSc2nnc(-c3cccnc3)n2Cc2ccco2)cc1	none
COC(=O)CS(=O)(=O)c1nnc([C@H](Cc2ccccc2)NC(=O)OC(C)(C)C)o1	Lassa entry inh inconclusive, Marburg entry inh inconclusive
Nc1nn(-c2ccccc2)nc1C(=O)OCc1ccccc1	Shiga toxin inh 48, Cycloheximide cs 27, Lassa entry inh inconclusive, Marburg entry inh inconclusive
COc1ccccc1NS(=O)(=O)c1ccc(C)c(C(N)=O)c1	Pf growth 96h 5.2µM
COc1ccc(/C=C2\Sc3ccc(C(=O)NCCN4CCCCCC4)cc3N(C)C2=O)cc1	Pf growth 48h 3.29µM (no result: Lassa entry inh, Marburg entry inh)
Cc1ccc(/C=C/C(=O)NCCc2c[nH]c3ccccc23)o1	none
Cc1cc(C)c(C#N)c(Nc2ccccc2Cl)n1	none
COc1ccc(-c2c(C)c3ccc(O)c(CN4CCCC(C)C4)c3oc2=O)cc1OC (configuration not stated)	none (no result: Shiga toxin inh, Cycloheximide cs, Pf growth 96h, Pf growth 48h, Marburg entry inh)
COc1cccc(CC(=O)Nc2ccc3nc(C)sc3c2)c1	Cycloheximide cs 30, Marburg entry inh inconclusive
CC(NC(=O)c1ccccc1Cl)NC(=O)c1ccccc1Cl	none (no result: Lassa entry inh, Marburg entry inh)
O=C(Cn1cc(C(F)(F)F)cc(Cl)c1=O)NCCc1ccc(Cl)cc1Cl	Pf growth 48h inconclusive (no result: Lassa entry inh, Marburg entry inh)
